# Reference: PubChem BioAssay (NCATS)
# Inconclusive results are not listed. Activity calls are given as the source filed them. Unless noted, the call rests on the fitted dose curve; in most records, active means well fitted curve in the direction sought with a large enough effect; inconclusive means small, poorly fitted or top-dose-only effect, or another doubt; inactive means no such curve, though single readings can be large; an effect the other way counts as inactive or inconclusive.
# What was measured:
# [1] = test system: Zika virus NS2B-NS3 protease (linked construct); assay: Confirmatory screen NINDS AMC qHTS for Zika virus inhibitors (AID 1347152); further: potency means the concentration at half of the fitted maximal effect; nearly all actives have a fitted effect of over 70% in size
# How it was run: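 Purified NS2B-NS3 protease with NS2B hydrophilic domain linked to NS3 protease domain by flexible linker, 1 nM final in 10 mM Tris-HCl pH 8.0, 0.01% Tween 20. Compounds preincubated 15 min, room temperature; Bz-Nle-KRR-AMC 10 microM (Km 18.3 µM); 15-min fluorescence change, 4-parameter Hill fit.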
# [2] = qHTS profiling of the MIPE4 collection as inhibitors of Plasmodium falciparum (3D7) proliferation (AID 743344; call rule not given here;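 further: scaled between DMSO vehicle wells and 0.29 µM artemisinin as full inhibition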); conditions: P. falciparum 3D7 in erythrocytes, SYBR Green DNA fluorescence, 72 h; at 28.5 µM (top of the series)
# How it was run: (§1)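 Erythrocytes infected with P. falciparum (0.3% parasitemia, 2.5% hematocrit) incubated with compounds 72 h at 37 C, 5% CO2. Lysis with saponin/Triton buffer containing SYBR Green I, overnight at room temperature in the dark; DNA fluorescence (485/535 nm) normalised to 0.29 uM artemisinin and DMSO.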
# [3] = qHTS profiling of the MIPE4 collection as inhibitors of Plasmodium falciparum (DD2) proliferation (AID 743345; call rule not given here); conditions: P. falciparum Dd2 in erythrocytes, SYBR Green DNA, 72 h; at 28.5 µM (top of the series)
# How it was run: as §1
# [4] = qHTS profiling of the MIPE4 collection as inhibitors of Plasmodium falciparum (DD2) proliferation (Rep 2) (AID 743346; call rule not given here); conditions: P. falciparum Dd2 in erythrocytes, SYBR Green DNA, 72 h; at 28.5 µM (top of the series)
# How it was run: as §1
# [5] = qHTS profiling of the MIPE4 collection as inhibitors of Plasmodium falciparum (HB3) proliferation (AID 743347; call rule not given here;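 further: plate controls were DMSO vehicle wells for no effect and artemisinin wells for full effect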); conditions: P. falciparum HB3 in erythrocytes, SYBR Green DNA, 72 h; at 28.5 µM (top of the series)
# How it was run: as §1
# [6] = Stat Signaling Pathway (AID 446; active means well fitted curve in either direction with a large enough effect, not every such curve was filed as active;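 further: ME-180 cervical cancer cells given 40 pM IL-6 alongside compound; SIE-controlled beta-lactamase reporter measured as 460/530 nm FRET emission ratio; on the % scale 0 is the no-effect control and ±100 the full control effect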); conditions: ME-180 SIE beta-lactamase reporter, IL-6 stimulated, 5 h; at 17.2 µM (top of the series)
# How it was run: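 ME-180 cells carrying a SIE-driven beta-lactamase reporter are stimulated with 40 pM IL-6 for 5 h at 37C in the presence of compound. The 460/530 nm FRET substrate ratio is read after 2.5 h at RT. Data are normalised to 300 pM IL-6 and to 125 nM JAK inhibitor controls.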
# [7] = molecular target: Glucocorticoid receptor (Homo sapiens) (UniProt P04150); assay: GR-EFC Redistribution (AID 451; calls by dose curve; further: potency means the concentration at half of the fitted maximal effect); conditions: CHO-K1 GR-EFC translocation, beta-gal luminescence, 2 h
# How it was run: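 CHO-K1 cells expressing nuclear EA and GR-ED fragments of b-gal; compounds titrated up to 46 uM final, 2 h at 37 C. GR nuclear translocation read as complemented b-gal luminescence after 1 h RT detection.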
# [8] = molecular target: Mitogen-activated protein kinase 10 (Mus musculus) (UniProt Q61831); assay: JNK3 AlphaScreen Assay (AID 530; active means well fitted curve in either direction with a large enough effect, not every such curve was filed as active;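 further: kinase came from lysate of stimulated human HepG2 cells; signal reports phosphorylation of biotinylated GST-cJun 1-79 at Ser73 with 10 µM ATP; on the % scale 0 is the no-effect control and ±100 the full control effect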)
# How it was run: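 Pre-activated (IL-1β/TNFα) JNK3 in HepG2 lysates phosphorylates biotin-GST-cJun(1-79), 10 uM ATP; anti-phospho-cJun(Ser73) AlphaScreen read at room temperature, pH 7.6 Tris buffer. Compounds pre-incubated 15 min as titrations.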
# [9] = molecular target: Cytochrome P450 2C9 (Homo sapiens) (UniProt P11712); assay: qHTS Assay for Inhibitors and Substrates of Cytochrome P450 2C9 (AID 883); further: potency means the concentration at half of the fitted maximal effect; nearly all actives have a fitted effect of over 60% in size
# How it was run: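 10nM CYP2C9 + 100uM Luciferin-H (=KM), 25mM KPO4; cpd 10 min 37C; NADPH regen, 60 min 37C; stop/detect with P450 Glo-Buffer 20 min; luminescence. Norm. to 57uM sulphaphenazole as full inhibition.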
# [10] = molecular target: Cytochrome P450 2C19 (Homo sapiens) (UniProt P33261); assay: qHTS Assay for Inhibitors and Substrates of Cytochrome P450 2C19 (AID 899); further: potency means the concentration at half of the fitted maximal effect; nearly all actives have a fitted effect of over 60% in size
# How it was run: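 Luminescent read-out of luciferin formed from Luciferin-H EGE (10uM, equal to KM). Enzyme 5nM in 50mM KPO4; compound added, 10 min at 37C, then NADPH regenerating system for 60 min at 37C. Full inhibition defined by 57uM ketoconazole.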
# [11] = molecular target: DNA dC->dU-editing enzyme APOBEC-3G (Homo sapiens) (UniProt Q9HC16); assay: qHTS for inhibitors of Vif-A3G interactions: Validation (AID 588379); further: 0% is about no effect
# How it was run: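 HeLa cells stably expressing Vif and A3G-eYFP, 700 cells/well, incubated overnight at 37 deg C, then exposed to compound overnight at 37 deg C. Inhibition of Vif-mediated degradation read as increased yellow fluorescence (Ex 488/Em 500-530) by laser-scanning cytometry.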
# [12] = NCATS anti-infectives library activity on the primary C. elegans qHTS viability assay (AID 1745855; calls by dose curve)
# How it was run: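 Viability read-out is GFP fluorescence of PE254-GFP-FLuc C. elegans, measured by laser cytometry (488 nm) at day 0, 3 and 7. Ten L1 worms per well were incubated 7 days at 21 °C with compounds and bacterial capsules in S medium.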
# [13] = molecular target: Rap guanine nucleotide exchange factor 3 (Homo sapiens) (UniProt O95398); assay: Confirmatory qHTS for antagonist of cAMP-regulated guanine nucleotide exchange factor 3 (EPAC1) (AID 1645880);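 further: plate controls were DMSO only for no effect and full effect of the ATA control for full effect; nearly all actives have a fitted effect of over 55% in size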
# How it was run: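 Nucleotide exchange uses 100 nM EPAC1, 250 nM RAP1B-BODIPY-GDP and 50 uM GDP, with compounds in a concentration-titration series. After 5 min at room temperature, fluorescence (480 nm ex/540 nm em) is read every 5 min for 30 min. Data are normalized to control ATA and DMSO.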
# 7G8 = assay: qHTS profiling for inhibitors of Plasmodium falciparum proliferation (AID 504749); further: potency means the concentration at half of the fitted maximal effect; nearly all actives have a fitted effect of over 60% in size; conditions: P. falciparum in erythrocytes, SYBR Green DNA, 72 h; series mostly up to 28.7 µM
# How it was run: (§2)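 P. falciparum-infected erythrocytes (0.3% parasitemia, 2.5% hematocrit) incubated with compound 72 h at 37 C, 5% CO2. Parasite DNA detected by SYBR Green after lysis, overnight at room temperature; normalised to 0.29 uM artemisinin and DMSO.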
# ATS189 = assay: as above; conditions: P. falciparum in erythrocytes, SYBR Green DNA, 72 h; series mostly up to 28.7 µM
# How it was run: as §2
# CP191 = assay: as above; conditions: P. falciparum in erythrocytes, SYBR Green DNA, 72 h; series mostly up to 28.7 µM
# How it was run: as §2
# CP291 = assay: as above; conditions: P. falciparum in erythrocytes, SYBR Green DNA, 72 h; series mostly up to 28.7 µM
# How it was run: as §2
# DIV14 = assay: as above; conditions: P. falciparum in erythrocytes, SYBR Green DNA, 72 h; series mostly up to 28.7 µM
# How it was run: as §2
# DIV17 = assay: as above; conditions: P. falciparum in erythrocytes, SYBR Green DNA, 72 h; series mostly up to 28.7 µM
# How it was run: as §2
# GB4 = assay: as above; conditions: P. falciparum in erythrocytes, SYBR Green DNA, 72 h; series mostly up to 28.7 µM
# How it was run: as §2
# Chain of Rap guanine nucleotide exchange factor 3 (Homo sapiens) (O95398 whole entry, looked up): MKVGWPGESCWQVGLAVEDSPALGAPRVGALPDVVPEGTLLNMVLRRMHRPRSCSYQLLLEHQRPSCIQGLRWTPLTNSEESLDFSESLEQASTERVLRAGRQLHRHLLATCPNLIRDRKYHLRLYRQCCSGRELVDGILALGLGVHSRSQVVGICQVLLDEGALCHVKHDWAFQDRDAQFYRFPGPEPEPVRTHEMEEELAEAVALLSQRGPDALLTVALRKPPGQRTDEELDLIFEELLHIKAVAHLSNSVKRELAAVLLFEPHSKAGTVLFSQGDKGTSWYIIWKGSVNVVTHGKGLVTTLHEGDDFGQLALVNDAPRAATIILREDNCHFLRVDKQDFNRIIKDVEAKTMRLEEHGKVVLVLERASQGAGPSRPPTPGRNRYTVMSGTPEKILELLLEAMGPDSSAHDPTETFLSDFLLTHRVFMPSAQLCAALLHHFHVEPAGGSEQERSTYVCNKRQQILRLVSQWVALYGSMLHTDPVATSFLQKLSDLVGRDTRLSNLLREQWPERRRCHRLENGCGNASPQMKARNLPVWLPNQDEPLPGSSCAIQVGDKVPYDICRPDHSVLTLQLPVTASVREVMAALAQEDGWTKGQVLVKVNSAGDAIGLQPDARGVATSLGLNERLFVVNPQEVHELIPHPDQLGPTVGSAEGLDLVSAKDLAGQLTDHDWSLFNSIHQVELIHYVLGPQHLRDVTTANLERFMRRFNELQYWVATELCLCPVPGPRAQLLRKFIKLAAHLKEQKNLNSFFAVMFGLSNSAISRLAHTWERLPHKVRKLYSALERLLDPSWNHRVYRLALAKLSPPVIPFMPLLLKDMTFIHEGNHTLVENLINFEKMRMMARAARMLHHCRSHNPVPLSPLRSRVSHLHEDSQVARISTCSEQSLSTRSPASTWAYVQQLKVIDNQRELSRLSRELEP
# Chain of Glucocorticoid receptor (Homo sapiens) (P04150 whole entry, looked up, the tested form may be a part): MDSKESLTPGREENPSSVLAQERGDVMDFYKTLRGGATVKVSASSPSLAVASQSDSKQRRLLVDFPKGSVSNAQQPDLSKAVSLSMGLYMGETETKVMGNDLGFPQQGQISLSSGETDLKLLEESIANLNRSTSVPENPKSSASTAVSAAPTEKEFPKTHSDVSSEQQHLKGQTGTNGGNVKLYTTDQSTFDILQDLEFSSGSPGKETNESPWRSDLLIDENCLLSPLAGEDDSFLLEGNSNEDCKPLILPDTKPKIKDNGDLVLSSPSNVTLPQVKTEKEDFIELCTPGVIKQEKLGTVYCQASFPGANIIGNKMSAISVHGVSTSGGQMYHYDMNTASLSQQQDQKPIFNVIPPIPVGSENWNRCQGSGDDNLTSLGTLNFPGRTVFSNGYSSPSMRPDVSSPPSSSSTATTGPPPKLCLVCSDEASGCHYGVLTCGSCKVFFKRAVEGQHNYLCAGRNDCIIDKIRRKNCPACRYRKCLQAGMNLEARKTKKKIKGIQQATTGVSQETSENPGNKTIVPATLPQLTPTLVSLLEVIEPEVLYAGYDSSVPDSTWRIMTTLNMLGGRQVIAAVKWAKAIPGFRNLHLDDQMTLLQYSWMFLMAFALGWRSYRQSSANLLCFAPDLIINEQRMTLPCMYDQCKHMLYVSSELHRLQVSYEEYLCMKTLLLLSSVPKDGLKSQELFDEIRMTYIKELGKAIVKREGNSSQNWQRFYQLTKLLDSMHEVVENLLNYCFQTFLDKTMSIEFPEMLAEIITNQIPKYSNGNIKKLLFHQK
# Chain of Cytochrome P450 2C9 (Homo sapiens) (P11712 whole entry, looked up): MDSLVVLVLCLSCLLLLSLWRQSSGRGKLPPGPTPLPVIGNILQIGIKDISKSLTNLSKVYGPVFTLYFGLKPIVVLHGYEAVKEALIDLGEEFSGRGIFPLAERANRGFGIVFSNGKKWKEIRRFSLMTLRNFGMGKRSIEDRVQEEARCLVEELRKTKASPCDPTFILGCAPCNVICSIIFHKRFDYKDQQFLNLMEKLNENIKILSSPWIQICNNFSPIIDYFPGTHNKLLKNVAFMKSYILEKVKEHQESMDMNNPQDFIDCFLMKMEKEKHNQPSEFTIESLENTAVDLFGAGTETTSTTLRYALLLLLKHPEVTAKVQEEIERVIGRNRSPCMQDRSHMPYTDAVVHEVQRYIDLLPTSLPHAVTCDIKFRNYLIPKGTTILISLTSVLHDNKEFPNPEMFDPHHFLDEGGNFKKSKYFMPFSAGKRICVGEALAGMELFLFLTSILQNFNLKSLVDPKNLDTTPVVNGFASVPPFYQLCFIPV
# Chain of Cytochrome P450 2C19 (Homo sapiens) (P33261 whole entry, looked up): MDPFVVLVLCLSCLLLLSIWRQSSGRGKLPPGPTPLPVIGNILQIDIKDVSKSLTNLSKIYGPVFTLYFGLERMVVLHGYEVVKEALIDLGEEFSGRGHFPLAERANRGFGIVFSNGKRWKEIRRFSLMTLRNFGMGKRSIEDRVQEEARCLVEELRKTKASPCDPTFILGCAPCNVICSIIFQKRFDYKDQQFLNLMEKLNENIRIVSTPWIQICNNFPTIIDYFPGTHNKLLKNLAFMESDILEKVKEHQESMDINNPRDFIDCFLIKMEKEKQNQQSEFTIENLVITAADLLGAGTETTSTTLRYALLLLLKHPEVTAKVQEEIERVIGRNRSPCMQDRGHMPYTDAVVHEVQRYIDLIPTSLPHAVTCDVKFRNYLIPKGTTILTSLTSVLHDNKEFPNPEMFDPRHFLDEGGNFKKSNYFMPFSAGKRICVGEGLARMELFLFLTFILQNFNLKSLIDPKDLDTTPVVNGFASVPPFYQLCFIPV
# Chain of DNA dC->dU-editing enzyme APOBEC-3G (Homo sapiens) (Q9HC16 whole entry, looked up): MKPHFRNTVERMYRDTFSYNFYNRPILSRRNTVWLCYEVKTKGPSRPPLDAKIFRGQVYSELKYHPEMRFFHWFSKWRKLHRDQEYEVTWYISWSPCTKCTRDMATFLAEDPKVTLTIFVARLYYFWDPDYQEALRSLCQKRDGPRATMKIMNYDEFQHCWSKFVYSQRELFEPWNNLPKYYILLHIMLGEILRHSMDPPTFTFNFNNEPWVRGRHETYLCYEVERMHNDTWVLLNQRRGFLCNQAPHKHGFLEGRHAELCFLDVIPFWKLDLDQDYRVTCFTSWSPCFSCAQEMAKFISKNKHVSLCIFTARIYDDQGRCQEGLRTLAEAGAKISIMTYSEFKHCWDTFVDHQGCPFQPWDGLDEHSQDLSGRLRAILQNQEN
structure (smiles),measurement,setting,value
CN(Cc1ccc(C(=O)O)cc1)c1ccc(OCc2c(-c3c(Cl)cccc3Cl)noc2C2CC2)nc1C(F)(F)F,Potency,[1],13.9 µM (active)
CC1(C)N=C(N)N=C(N)N1c1ccc(Cl)cc1,"parasite growth, % of DMSO control",[2],5.76%
same,"parasite growth remaining, % of DMSO control (lower = more inhibition)",[3],13.5%
same,"parasite growth, % of control (lower = inhibition)",[4],19.9%
same,"growth, % of control",[5],2.49%
CCOC(=O)CCC(=O)O[C@H]1[C@H](O[C@@H]2[C@@H](C)[C@H](O[C@H]3C[C@@](C)(OC)[C@@H](O)[C@H](C)O3)[C@@H](C)C(=O)O[C@H](CC)[C@@](C)(O)[C@H](O)[C@@H](C)C(=O)[C@H](C)C[C@@]2(C)O)O[C@H](C)C[C@@H]1N(C)C,"activity, negative = inhibition",[6],1.81% (inactive)
Cc1nc2c(O)cccc2c(=O)[nH]1,Potency,[7],> 46 µM (inactive)
same,Potency,[8],inactive
same,Potency,[9],3.98 µM (active)
same,Potency,[10],0.398 µM (active)
same,Potency,[11],inactive
same,Potency,[12],inactive
C#C[C@]1(OC(C)=O)CC[C@H]2[C@@H]3CCC4=CC(=O)CC[C@@H]4[C@H]3CC[C@@]21C,Potency,[13],inactive
CN1CCN(CCC=C2c3ccccc3Sc3ccc(S(=O)(=O)N(C)C)cc32)CC1,Potency,7G8,5.01 µM (active)
same,Potency,ATS189,8.91 µM (active)
same,Potency,CP191,12.6 µM (active)
same,Potency,CP291,15.1 µM (active)
same,Potency,DIV14,8.49 µM (active)
same,Potency,DIV17,9.53 µM (active)
same,Potency,GB4,13.5 µM (active)
